Consider 11 molecules from paper PMC12136788.

Residue numbers refer to the chain shown, from its start. Over roughly 24,000 sequences, “enrichment r” has its median near 0.99; the highest 2% begin near 3.7. What follows is part of a selection rich in the highest values, with near analogues and random picks from the rest.

The chains are these.
B1: chr14:79828021:79828022:+_ENSMUSG00000043881_ENSMUST00000061222|mus_mus|motif|central (ssRNA)
RNA: GGGAGUUCUACAGUCCGACGAUCAGGAUCAUAGCAGAGCAUGCGCUUACUGUUGACAGCGUAAAGAUAAUUCUGAACCACGGUUAGUUCAAAUGAAUAAAAGGAAUGUGGUACAGGAGCCACCAAUGCCCAUUGGUUCCUCUGCAACAGAGGAUUGAGCAUCA
B2: chr20:5919097:5919098:-_ENSG00000089195_ENST00000203001|hu_hu|FALSE|FALSE (ssRNA)
RNA: GGGAGUUCUACAGUCCGACGAUCGUUCUUAUUCUUGGGAUAUGAAAAAACAAGUAGUAAUGGCAUUUAAAGUUUAAUUACUAACUGUAUAAUGCCUGAGAACAAAAUUCAGAGCAAUUCUCAAAAGGGUUAAGAGUCAGACUCCAACAGAGGAUUGAGCAUCA
B3: chr3:49547525:49547526:-_ENSMUSG00000037892_ENSMUST00000035931|mus_mus|motif|central (ssRNA)
RNA: GGGAGUUCUACAGUCCGACGAUCGUUCAUAUGCUAAAAAUACAAGCAAAACUGUGAUAGCAUGCACAAGAGACAAAAGCGGAAGGUGAAUAAUUAUAGCCAAAAAAAGAGAGACAAUGCAGUCGAUACAAAUGUUCAAGUAUGCAACAGAGGAUUGAGCAUCA
B4: chr1:163112212:163112213:-_ENSG00000143248_ENST00000313961|hu_hu|hu_hu_hu_mus_False|1_18 (ssRNA)
RNA: GGGAGUUCUACAGUCCGACGAUCUUUUAUUAUCAGUAAGAGUGAGUUACAUACUAGGCAAAGUAUUGGAUACAAUAAUCAGGAAACAAACACUAUUGGUCCAGAAUUUAAAACUUUUGGGAUAAAUUGCUGGCACAGGAUUUACAACAGAGGAUUGAGCAUCA
B5: chr9:90322654:90322655:+_ENSG00000196730_ENST00000408954|hu_hu|FALSE|FALSE (ssRNA)
RNA: GGGAGUUCUACAGUCCGACGAUCAAAGAAAAGCGUAUAAGAAAUACACAUUUUGGAUAAAUAUGCACUUUUCUUUUUUAAAGGACAAUCAAUAUAGUAGUUAAAAAAAAUGUCAUUGAAAAGUUAGGAAUUCCAGCAAAAUUACAACAGAGGAUUGAGCAUCA
B6: chr1:154935262:154935263:-_ENSG00000160691_ENST00000448116|hu_hu|motif|central (ssRNA)
RNA: GGGAGUUCUACAGUCCGACGAUCAUUUUGUGCUCAAGAAUAAGCAAUGGAAAAGAAAAUAGGAAAGUAAGUCUACAGCCCGGAAAUAUAUGCAUAUAAAACUUUAAAAGAAUGCAGUUCCAACUCUACAGAUGGUAUGUGGGGCAACAGAGGAUUGAGCAUCA
B7: chr4:21667751:21667752:+_ENSMUSG00000028252_ENSMUST00000108240|mus_mus|motif|central (ssRNA)
RNA: GGGAGUUCUACAGUCCGACGAUCUUCUAGUAUAUGAUUCAUCCUGUAAGGAAAUUCCUUUGGAAAAGCAUAUGAAAAUCGGGUUUUUAAUACAGAAGUAGUAGCAGCAAUCAAUCUUGUAUUUGAGACAACACCAAAUUCCUCCAACAGAGGAUUGAGCAUCA
B8: chr3:49547525:49547526:-_ENSMUSG00000037892_ENSMUST00000035931|mus_hu|motif|central (ssRNA)
RNA: GGGAGUUCUACAGUCCGACGAUCGUUCUUAUACUAAAAAUAAAAGCAAAAAUAUGAGAUCAUGCACUGGAGACAAAAGCGGAAAAUGAAUAGUUAUAACAAAGAAAGACAAUAUUCCAAAAGAUUAAAAUGUUCAAGUAUUGUCAACAGAGGAUUGAGCAUCA
B9: chr1:154935262:154935263:-_ENSG00000160691_ENST00000448116|hu_hu|FALSE|FALSE (ssRNA)
RNA: B6 RNA with G81U, G82A
B10: chr11:87794696:87794697:-_ENSMUSG00000020483_ENSMUST00000020775|mus_hu|motif|central (ssRNA)
RNA: GGGAGUUCUACAGUCCGACGAUCGCCUUUUAUUUUGUAUAGGGAAAGAAAGAGAAAAGGGAGAGGUGGGAGAGAUUUCCGGGUGCAAUACAACCAAAAAAUAUUUUUAAAGUCUUGAAAAAUAAACAUAAAGCAGCCUUCUUCCAACAGAGGAUUGAGCAUCA
B11: chr3:49547525:49547526:-_ENSMUSG00000037892_ENSMUST00000035931|mus_hu|FALSE|FALSE (ssRNA)
RNA: B8 RNA with G80U, G81A

In this test the target is T1, UNK ZnF1-3 (human, UniProt Q9C0B0 31-174).
T1 sequence: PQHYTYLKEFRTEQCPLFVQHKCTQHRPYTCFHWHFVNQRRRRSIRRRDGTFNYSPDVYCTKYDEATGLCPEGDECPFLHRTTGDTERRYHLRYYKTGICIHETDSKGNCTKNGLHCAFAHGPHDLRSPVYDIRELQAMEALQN
As to the kind of experiment: nsRBNS (natural sequence RNA bind-n-seq); RBNS binding buffer (assumed for nsRBNS): 25 mM Tris pH 7.5, 150 mM KCl, 3 mM MgCl2, 0.01% Triton X-100, 500 ug/ml BSA, 20 U/ml SUPERase-In, 4 C; UNK is unkempt and MSI1 is Musashi-1; names of the RNAs are library labels; protein concentration not given here; high values mean tight binding.
As to B1, the binding signal came out at 1.02 enrichment R.
The same measure for B2: 0.585 enrichment R; for B3: 1.91 enrichment R.
The same measure for B4: 1.27 enrichment R; for B5: 8.3 enrichment R; for B6: 3.69 enrichment R.
The same measure for B7: 0.985 enrichment R; for B8: 3.95 enrichment R.
On to B9, for which the binding signal is 3.55 enrichment R.
The same measure for B10: 3.42 enrichment R; for B11: 4.56 enrichment R.
